Our source for the nuclei count values is the supplement of paper PMC8183993.

Each structure is given as a SMILES string. Values joined by “and” are separate entries in the source; they are usually repeats but may differ in a detail not shown here. Equal entries are not always repeated. Structures can show the parent of a compound that is named as a salt. ± gives the standard deviation of the averaged measurements. Whole data set: some 3,200 compounds, median “nuclei count (viability) relative to DMSO” near 99, cut for the lowest 2% near 16. For the sample, the lowest values were picked, then their nearest neighbours and some compounds at random.

For the assay, the system named is U2OS. In words: nuclei count (viability) relative to DMSO (% of DMSO); higher = more viable cells. Particulars: 10 µM; 24 h. The method, then: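 Primary image-based screen in U2OS cells: compounds at 10 uM for 24 h, then a 1 h o-propargyl-puromycin (OPP) pulse, click labelling, and high-throughput microscopy. Mean cytoplasmic OPP intensity and nuclei count were normalised to DMSO wells within each plate (DMSO = 100) and averaged over triplicate plates.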
As to `CC(C)Cc1ccc(C(C)C(=O)NO)cc1` (configuration not stated) [Ibuproxam], the nuclei count was found to be 95.9.

In turn, `CN(C)c1ccc(C(=C2C=CC(=[N+](C)C)C=C2)c2ccc(N(C)C)cc2)cc1` [Crystal violet] had a nuclei count of 13.

`CCOC(=O)Nc1cc(-c2ccc(C)c(NS(C)(=O)=O)c2)nn2c(C)nnc12` [Bromosporine] registered a nuclei count of 74.5.

With `CCCn1c(=O)c2[nH]c(-c3ccccc3)nc2n(CCC)c1=O` [1,3-Dipropyl-8-phenylxanthine], the nuclei count came to 98.9.

As for `CC(C)C(=O)SCCCCCCC(=O)Nc1nc(-c2ccccc2)cs1`, the nuclei count came to 45.8.

Molecule `CCOC(=O)c1cnc2c(cnn2CC)c1NN=C(C)C` [Etazolate hydrochloride] displayed a nuclei count of 106.

In the case of `CN1CCCN(C(=O)c2cccc(-c3ccc(/C=C4/C(=O)Nc5ccc(Cl)cc54)o3)c2)CC1`, the nuclei count was determined as 6.22.

In the case of `CN1CCN(C(=O)c2nc3ccc(Cl)cc3[nH]2)CC1`, the nuclei count was found to be 88.3.

As for `Cc1[nH]c(/C=C2\C(=O)Nc3ccc(S(=O)(=O)N(C)c4cccc(Cl)c4)cc32)c(C)c1C(=O)N1CCN(C)CC1`, the nuclei count came to 52.4.

As to `CCCNC(=O)N1N=C(c2ccc(N)cc2)c2cc3c(cc2C1C)OCO3` (configuration not stated), the nuclei count worked out at 93.

As to `C[C@H]1O[C@@H](O[C@H]2[C@@H](O)C[C@H](O[C@H]3[C@@H](O)C[C@H](O[C@H]4CC[C@@]5(C)[C@H](CC[C@@H]6[C@@H]5C[C@@H](O)[C@]5(C)[C@@H](C7=CC(=O)OC7)CC[C@]65O)C4)O[C@@H]3C)O[C@@H]2C)C[C@H](O)[C@@H]1O` [Digoxin], the nuclei count came to 14.3.

Regarding `CCN1CCN(c2cc(-c3ccc(F)cc3)c3c(n2)CCCCCC3)CC1` [Blonanserin (Lonasen)], the nuclei count is 98.7.

Turning to `C[S+]([O-])c1ccc(-c2nc(-c3ccc(F)cc3)c(-c3ccncc3)[nH]2)cc1` (configuration not stated), the nuclei count was 96.8 and 103.

In turn, `N=C(NCCCCCCNC(=N)NC(=N)Nc1ccc(Cl)cc1)NC(=N)Nc1ccc(Cl)cc1` [Chlorhexidine] yielded a nuclei count of 75.6.

Turning to `CCCCC(CC)CNC(=N)NC(=N)NCCCCCCNC(=N)NC(=N)NCC(CC)CCCC` (configuration not stated) [Alexidine dihydrochloride], the nuclei count stood at 6.87.

Turning to `Nc1nc(OCc2cc(Br)cs2)c2[nH]cnc2n1` [Lomeguatrib], the nuclei count came out at 102.

In turn, `COc1cccc2c1C(=O)c1c(O)c3c(c(O)c1C2=O)C[C@@](O)(C(C)=O)C[C@@H]3O[C@H]1C[C@H](N)[C@H](O)[C@H](C)O1` [Daunorubicin HCl (Daunomycin HCl)] yielded a nuclei count of 10.2.

Turning to `COc1cccc2c1C(=O)c1c(O)c3c(c(O)c1C2=O)C[C@@](O)(C(=O)CO)C[C@@H]3O[C@H]1C[C@H](N)[C@H](O[C@@H]2CCCCO2)[C@H](C)O1` [Pirarubicin], the nuclei count is 33.

Consider `COc1cccc2c1C(=O)c1c(O)c3c(c(O)c1C2=O)C[C@@](O)(C(=O)CO)C[C@@H]3O[C@H]1C[C@H](N)[C@@H](O)[C@H](C)O1` [Epirubicin HCl], for which the nuclei count worked out at 13.2.

`CC(=O)[C@]1(O)Cc2c(O)c3c(c(O)c2[C@@H](O[C@H]2C[C@H](N)[C@H](O)[C@H](C)O2)C1)C(=O)c1ccccc1C3=O` [Idarubicin HCl] came in with a nuclei count of 11.6.

With `COc1cccc2c1C(=O)c1c(O)c3c(c(O)c1C2=O)C[C@@](O)(C(=O)CO)C[C@@H]3O[C@H]1C[C@H](N)[C@H](O)[C@H](C)O1` [Doxorubicin (Adriamycin)], the nuclei count is 12.7.

For `COc1cccc2c1C(=O)c1c(O)c3c(c(O)c1C2=O)C[C@@](O)(C(C)=O)C[C@@H]3O[C@H]1C[C@H](N)[C@H](O)[C@H](C)O1` [Daunorubicin hydrochloride], the nuclei count stood at 12.3.

With `COc1cccc2c1C(=O)c1c(O)c3c(c(O)c1C2=O)C[C@@](O)(C(=O)CO)C[C@@H]3O[C@H]1C[C@H](N)[C@H](O)[C@H](C)O1` [Doxorubicin hydrochloride], the nuclei count is 13 ± 0.18.

As to `CCCc1c(OCCCOc2ccc(OCC(=O)O)cc2)ccc(C(C)=O)c1O`, the nuclei count was 108.

As to `COc1c(OCCCN2CCOCC2)ccc2c1N=C(NC(=O)c1cnc(N)nc1)N1CCN=C21`, the nuclei count amounted to 93.2.

The molecule `CCOC(=O)[C@H](CCc1ccccc1)N[C@H]1CS[C@H](c2cccs2)CN(CC(=O)O)C1=O` [Temocapril HCl] registered a nuclei count of 108.

On to `O=C(/C=C/c1c(C(=O)O)[nH]c2cc(Cl)cc(Cl)c12)Nc1ccccc1` [Gavestinel], for which the nuclei count was 93.2.

With `Cn1cnc(N)c2ncnc1-2` [3-Methyladenine (3-MA)], the nuclei count worked out at 107.

`Cn1cnc(N)c2ncnc1-2` [3-Methyladenine] displayed a nuclei count of 104.

As for `OCC1OC(n2cnc3c(NC4CCCC4)nc(Cl)nc32)C(O)C1O` (configuration not stated) [2-Chloro-N6-cyclopentyladenosine], the nuclei count turned out to be 93.5.

`CC/C=C\C/C=C\C/C=C\C/C=C\C/C=C\C/C=C\CCC(=O)O` [Docosa-4Z,7Z,10Z,13Z,16Z,19Z-hexaenoic acid] registered a nuclei count of 96.9.

`CCCOC(=O)c1cc(O)c(O)c(O)c1` [N-Propyl gallate]: the nuclei count was found to be 82.9.

In turn, `Cc1cc(/C(=C/Nc2ccc(Cl)cc2)C(=O)Nc2ccc(Cl)cc2)on1` yielded a nuclei count of 102.

The molecule `Cc1sc(N)c(C(=O)c2cccc(C(F)(F)F)c2)c1C` had a nuclei count of 107.

On to `N[C@H](C(=O)O)[C@H](OCc1ccccc1)C(=O)O` (racemic), for which the nuclei count turned out to be 89.6.

With `CC(C)NCCN(C(C)C)S(=O)(=O)c1ccc(Cl)cc1Cl`, the nuclei count turned out to be 79.5.

For the molecule `CCCCCS(=O)(=O)CCCCCCCCCCn1c(-c2ccc(O)cc2)c(C)c2cc(O)ccc21`, the nuclei count is 105.

Regarding `CN(CCOc1ccc(C[C@H](Nc2ccccc2C(=O)c2ccccc2)C(=O)O)cc1)c1ccccn1`, the nuclei count is 104.

`CC1(C)S[C@@H]2[C@H](NC(=O)Cc3ccccc3)C(=O)N2[C@H]1C(=O)O` [Benzylpenicillin sodium]: the nuclei count was determined as 98.6.

For `CC1(C)OC2=C(C(=O)c3ccccc3C2=O)[C@H](NCc2ccccc2)[C@@H]1O`, the nuclei count was 14.7.

As for `CC1(C)S[C@@H]2[C@H](NC(=O)Cc3ccccc3)C(=O)N2[C@H]1C(=O)O` [Benzathine benzylpenicillin], the nuclei count turned out to be 81.7.

For `Cc1cc(C(=O)NNCc2ccccc2)no1` [Isocarboxazid], the nuclei count was 109.

For the molecule `C[C@H]1COC2(CCN(c3nc(=O)c4cc(C(F)(F)F)cc([N+](=O)[O-])c4s3)CC2)O1` (racemic) [BTZ043 racemate], the nuclei count turned out to be 101.

In turn, `Cc1nnc(-c2ccc3occ(-c4ccc([S+](C)[O-])cc4)c3c2)o1` (configuration not stated) gave a nuclei count of 112.

In turn, `COc1c(C)cnc(Cn2cnc3c(Cl)nc(N)nc32)c1C` yielded a nuclei count of 49.7.

Molecule `Cc1cn(CCN2CCN(c3ccccc3-c3cc(C#N)cc(C(=O)NCCCN4CCCC4)c3)CC2)c2ccccc12` gave a nuclei count of 22.8.

The molecule `O=C(Nc1cc(C(F)(F)F)cc(C(F)(F)F)c1)c1cc(Cl)ccc1O` returned a nuclei count of 78.7.

The molecule `CC(C)C[C@H](NC(=O)N1CCCCCC1)C(=O)N[C@H](Cc1cn(C)c2ccccc12)C(=O)N[C@H](Cc1ccccn1)C(=O)O` showed a nuclei count of 100.

`O=C1c2ccccc2C(=O)c2c(NCCc3ccc(O)cc3)ccc(NCCc3ccc(O)cc3)c21` registered a nuclei count of 97.1.

In turn, `O=C1c2c(O)ccc(O)c2C(=O)c2c(NCCNCCO)ccc(NCCNCCO)c21` [Mitoxantrone dihydrochloride] came in with a nuclei count of 15.5.

As for `C[N+](C)([O-])CCNc1ccc(NCC[N+](C)(C)[O-])c2c1C(=O)c1c(O)ccc(O)c1C2=O` [Banoxantrone dihydrochloride], the nuclei count came to 51.2.

Take `Nc1[nH]nc2nc3ccccc3nc12`: the nuclei count amounted to 98.5.

`CCC(=O)N1CCN(c2ccc(-n3c(=O)ccc4cnc5ccc(-c6cnc7ccccc7c6)cc5c43)cc2C(F)(F)F)CC1` [Torin 1] came in with a nuclei count of 80.4.

Molecule `COc1ccc(-c2ccc3ncc4c(c3c2)n(-c2ccc(N3CCNCC3)c(C(F)(F)F)c2)c(=O)n4C)cn1` gave a nuclei count of 16.4 ± 5.4.

Regarding `Nc1ccc(-c2ccc3ncc4ccc(=O)n(-c5cccc(C(F)(F)F)c5)c4c3c2)cn1` [Torin 2], the nuclei count came out at 27.7 ± 1.8.

As for `O=C1[C@@H]2[C@H]3CC[C@H](C3)[C@@H]2C(=O)N1C[C@@H]1CCCC[C@H]1CN1CCN(c2nsc3ccccc23)CC1` [Lurasidone HCl], the nuclei count stood at 102.

Consider `CCN1CCN(c2ccc(Nc3cc(N(C)C(=O)Nc4c(Cl)c(OC)cc(OC)c4Cl)ncn3)cc2)CC1`, for which the nuclei count worked out at 96.4.

For the molecule `CC(C)[C@H](NS(=O)(=O)c1ccc(-c2ccc(Br)cc2)cc1)C(=O)O`, the nuclei count was 97.3.

`CC1(C)C[C@@H]1C(=O)N/C(=C\CCCCSC[C@H](N)C(=O)O)C(=O)O` [Cilastatin sodium] had a nuclei count of 96.7.

Regarding `CC1(C)C[C@@H]1C(=O)N/C(=C\CCCCSC[C@H](N)C(=O)O)C(=O)O` [Cilastatin], the nuclei count turned out to be 91.5.

With `COC1=CC(c2cc3ccccc3[nH]2)=N/C1=C\c1[nH]c(C)cc1C` [Obatoclax mesylate (GX15-070)], the nuclei count worked out at 45.5.

As to `CC[C@]12C=CCN3CC[C@@]4(c5cc([C@@]6(C(=O)OC)C[C@@H]7C[C@@H](C(C)(F)F)CN(Cc8c6[nH]c6ccccc86)C7)c(OC)cc5N(C)[C@H]4[C@@](O)(C(=O)OC)[C@@H]1OC(C)=O)[C@@H]32` [Vinflunine Tartrate], the nuclei count is 14.1.

In turn, `CC[C@]1(O)C[C@H]2CN(CCc3c([nH]c4ccccc34)[C@@](C(=O)OC)(c3cc4c(cc3OC)N(C=O)[C@H]3[C@@](O)(C(=O)OC)[C@H](OC(C)=O)[C@]5(CC)C=CCN6CC[C@]43[C@@H]65)C2)C1` [Vincristine] yielded a nuclei count of 18.1.

Take `CC[C@]1(O)C[C@@H]2CN(CCc3c([nH]c4ccccc34)[C@@](C(=O)OC)(c3cc4c(cc3OC)N(C)[C@H]3[C@@](O)(C(=O)OC)[C@H](OC(C)=O)[C@]5(CC)C=CCN6CC[C@]43[C@@H]65)C2)C1` [Vinblastine]: the nuclei count is 100.

As to `CCC1=C[C@@H]2CN(C1)Cc1c([nH]c3ccccc13)[C@@](C(=O)OC)(c1cc3c(cc1OC)N(C)[C@H]1[C@@](O)(C(=O)OC)[C@H](OC(C)=O)[C@]4(CC)C=CCN5CC[C@]31[C@@H]54)C2` [Vinorelbine (Navelbine)], the nuclei count is 16.1.

`CC[C@]1(O)C[C@H]2CN(CCc3c([nH]c4ccccc34)[C@@](C(=O)OC)(c3cc4c(cc3OC)N(C=O)[C@H]3[C@@](O)(C(=O)OC)[C@H](OC(C)=O)[C@]5(CC)C=CCN6CC[C@]43[C@@H]65)C2)C1` [Vincristine sulfate] registered a nuclei count of 17.8.

For `CC[C@]1(O)C[C@@H]2CN(CCc3c([nH]c4ccccc34)[C@@](C(=O)OC)(c3cc4c(cc3OC)N(C)[C@H]3[C@@](O)(C(=O)OC)[C@H](OC(C)=O)[C@]5(CC)C=CCN6CC[C@]43[C@@H]65)C2)C1` [Vinblastine sulfate], the nuclei count was 16.8.
